Assay results reported in PubChem BioAssay AID1259421 (Broad Institute, 2018).
“And” between values parts separate entries of the source, which are not always exact repeats. Equal entries are not always repeated. Screen size: about 6,400 compounds; about 610 (9.5%) were called active. The list comes from a sample in which actives are over-represented; it also holds similar structures and randomly drawn compounds. Values without a mark were called inactive. Cut-off read from the data, not from the text of the source: active = activity change below about -70%; inconclusive = no clear call, values can overlap the other calls; inactive = above that.

test: T. gondii ME49Luc in HeLa cells, luciferase assay, 72 h, no IFN-y (AID 1259421); details: active compounds read low, concentration not given here

| Compound | activity change, negative = inhibition |
| --- | --- |
| COC(=O)c1cc(Cl)ccc1OC | 1.3% |
| O=C(Nc1ccc(Cl)cc1)Nc1ccc(Cl)c(C(F)(F)F)c1 | -76.9% (active) |
| O=C(Nc1ccc(O)cc1)c1ccccc1O | 30.3% |
| CS(=O)(=O)c1ccc(Cn2c3c(c4cc(F)cc(F)c42)CCCC3CC(=O)O)cc1 (stereo not given) | 1.13% and 1.18% |
| COc1cc(/C=C/C(=O)N2CCN(CC(=O)NC(C)C)CC2)cc(OC)c1OC | -0.924% |
| c1ccc(C(NCCNC(c2ccccc2)c2ccccc2)c2ccccc2)cc1 | -24.5% and -4.76% |
| CC(NCC(O)CP(=O)(O)CC1CCCCC1)c1ccc(Cl)c(Cl)c1 (stereo not given) | -2.11% |
| C=CCN1CC(C(=O)N(CCCN(C)C)C(=O)NCC)CC2c3cccc4[nH]cc(c34)CC21 (stereo not given) | 5.12% |
| COc1ccc(C(=O)N2CCCc3cc(C4=NNC(=O)SC4C)ccc32)cc1OC (stereo not given) | -41.6% |
| CC[C@@]1(O)C(=O)OCc2c1cc1n(c2=O)Cc2cc3c([N+](=O)[O-])cccc3nc2-1 | -85.8% (active) |
| Cn1cccc1/C=C1\C(=O)NC(=O)c2ccccc21 | -4.19% |
| O=C(CN1C(=O)c2ccccc2S1(=O)=O)Nc1ccc(O)cc1 | 6.78% |
| CC(=O)OCC(=O)[C@H]1CCC2C3CCC4=CC(=O)CC[C@]4(C)C3CC[C@@]21C (stereo not given in full) | 0.487% |
| CN(C)Cc1cccc(N=C(c2ccccc2)c2c(O)[nH]c3cc(C(N)=O)ccc23)c1 | 9.28% and -68.3% |
| CN1c2cc(O)c(N=NC(N)=O)cc2CC1S(=O)(=O)O (stereo not given) | -1.43% |
| CN1CCCC1c1cccnc1 (stereo not given) | 24.1% |
| O=C(O)CCc1c(C(=O)O)[nH]c2cc(Cl)cc(Cl)c12 | 12.5% |
| CC(C)n1nc(-c2ccc3oc(N)nc3c2)c2c(N)ncnc21 | -74.3% (active) |
| C=CC(=O)Nc1ccc2ncnc(Nc3cccc(Br)c3)c2c1 | -18.1% |
| O=C(NC1CCN(CCCCC2(C(=O)NCC(F)(F)F)c3ccccc3-c3ccccc32)CC1)c1ccccc1-c1ccc(C(F)(F)F)cc1 | -89% (active) |
| O=C1Cc2c([nH]c3ccc([N+](=O)[O-])cc23)-c2ccccc2N1 | -78% (active) |
| O=C(Cc1ccccc1)Nc1nc2ccc(Cl)cc2c2nc(-c3ccco3)nn12 | 2.82% and 3.45% |
| CC1(C)CC(=O)c2c(C(F)(F)F)nn(-c3ccc(C(N)=O)c(NC4CCC(OC(=O)CN)CC4)c3)c2C1 (stereo not given) | -75.4% (active) |
| C=C[C@]1(C)C[C@@H](OC(=O)CSC(C)(C)CNC(=O)[C@H](N)C(C)C)[C@@]2(C)[C@H](C)CC[C@]3(CCC(=O)[C@H]32)[C@@H](C)[C@@H]1O | -20.2% |
| CC(C)[C@H](C(=O)Nc1ccc(C(=O)NO)cc1)c1ccccc1 | -78.5% (active) |

| Compound | activity change, negative = inhibition |
| --- | --- |
| CCCC[C@H](NC(=O)[C@@H]1[C@@H]2[C@H](CN1C(=O)[C@@H](NC(=O)NC1(CS(=O)(=O)C(C)(C)C)CCCCC1)C(C)(C)C)C2(C)C)C(=O)C(=O)NC1CC1 | 23.2% |
| CON=C1C[C@]2(C[C@@H]3C[C@@H](C/C=C(\C)C[C@@H](C)/C=C/C=C4\CO[C@@H]5[C@H](O)C(C)=C[C@@H](C(=O)O3)[C@]45O)O2)O[C@H](/C(C)=C/C(C)C)[C@H]1C | -67.7% |
| C=C1C[C@]23C[C@@]1(O)CC[C@H]2[C@@]12C=C[C@H](O)[C@](C)(C(=O)O1)[C@H]2[C@@H]3C(=O)O | 1.78% |
| CC(NC(=O)CCc1nc2ccccc2c(=O)[nH]1)c1ccccc1 (stereo not given) | 4.68% |
| C[n+]1cccc(C(=O)O)c1 | 14.5% |
| CC(C)(C)c1ccc(-c2nc3ccccc3[nH]2)cc1 | -87.4% (active) |
| C=CC(=O)Nc1cc2c(Nc3ccc(F)c(Cl)c3)ncnc2cc1C#CC(C)(C)N1CCN(C)CC1 | -57.7% |
| CC(=O)OCC(=O)[C@@]1(O)CCC2C3CCC4=CC(=O)CC[C@]4(C)C3[C@@H](O)C[C@@]21C (stereo not given in full) | -6.4% and -14.3% |
| CCCCCCCCCCCC[C@H](C(=O)O)[C@@H](C)C(=O)O | 2.19% |
| C[C@@]12CCc3occc3[C@H]1CC[C@@]13C[C@@H](CC[C@H]12)[C@@](O)(CO)C3 | 14.1% |
| CC1CNc2c(cccc2S(=O)(=O)N[C@@H](CCCN=C(N)N)C(=O)N2CC[C@@H](C)C[C@@H]2C(=O)O)C1 (stereo not given in full) | 9.02% |
| CC(C)c1nc(CN(C)C(=O)N[C@@H](CCN2CCOCC2)C(=O)N[C@H](CC[C@H](Cc2ccccc2)NC(=O)OCc2cncs2)Cc2ccccc2)cs1 | -16.7% |
| CC(=O)O[C@H]1C(=O)[C@@]2(C)[C@H]([C@H](OC(=O)c3ccccc3)[C@]3(O)C[C@H](OC(=O)[C@H](O)[C@@H](NC(=O)c4ccccc4)c4ccccc4)C(C)=C1C3(C)C)[C@]1(OC(C)=O)CO[C@@H]1C[C@@H]2O | -84.9% (active) and -74.8% (active) |
| CC(C)=CCOc1cc2oc(=O)ccc2cc1O | -2.69% |
| N[C@@H](CCC(=O)N[C@@H](CS[NH2+][O-])C(=O)NCC(=O)O)C(=O)O | 15.6% |
| Nc1ncnc2c1ncn2C1O[C@H](COP(=O)(O)O)[C@@H](O)[C@H]1O (stereo not given in full) | 13.1% |
| CNC(=O)c1ccccc1Nc1nc(Nc2ccc3c(c2OC)CCC[C@H](N2CCN(CCO)CC2)C3)ncc1Cl | -74.8% (active) |
| COc1cc([C@@H]2c3cc4c(cc3[C@H](O)[C@H]3COC(=O)[C@@H]23)OCO4)cc(OC)c1OC | -71% (active) |
| COc1cc(OC)c2c(OC)c(-c3ccc4c(c3)OCO4)c(=O)oc2c1 | -77.7% (active) |
| NC(CSSCC(N)C(=O)O)C(=O)O (stereo not given) | 13.9% |
| C1=C/COCc2cc(ccc2OCCN2CCCC2)Nc2nccc(n2)-c2cccc(c2)COC/1 | -80.3% (active) |
| CS(=O)(=O)Nc1ccc2oc3c(OC(F)F)ccc(C(=O)Nc4c(Cl)cncc4Cl)c3c2c1 | 27.8% |
| CC(=O)N1CCN(CCOc2ccc(C3CCN(C4=Nn5c(nnc5C(F)(F)F)CC4)CC3)cc2)CC1 | 7.85% |
| CNC(=O)[C@@H](NC(=O)[C@H](CC(C)C)[C@H](O)C(=O)NO)C(C)(C)C | 11.5% |
| O=C(O)c1cc(=O)c2cccc(O)c2[nH]1 | -75.2% (active) |
